Measured values published in PubChem BioAssay (EPA / NIEHS).
Calls of active or inactive are those of the source. Rule for the calls: active = hit-call score of the fitted dose curve at least 0.9, where 1 is the maximum; inactive = score below 0.9.

Tests used:
[1] = target: CCAAT/enhancer-binding protein beta (Homo sapiens) (UniProt P17676); assay: ATG_C_EBP_CIS: Attagene CIS-FACTORIAL HepG2 Assay for human CCAAT/Enhancer Binding Protein (C/EBP) beta (AID 2282927); details: HepG2 Attagene cis-factorial transcription factor reporter; actives raise or lower the signal
Sequence of CCAAT/enhancer-binding protein beta (Homo sapiens) (P17676 whole entry, looked up, the tested form may be a part): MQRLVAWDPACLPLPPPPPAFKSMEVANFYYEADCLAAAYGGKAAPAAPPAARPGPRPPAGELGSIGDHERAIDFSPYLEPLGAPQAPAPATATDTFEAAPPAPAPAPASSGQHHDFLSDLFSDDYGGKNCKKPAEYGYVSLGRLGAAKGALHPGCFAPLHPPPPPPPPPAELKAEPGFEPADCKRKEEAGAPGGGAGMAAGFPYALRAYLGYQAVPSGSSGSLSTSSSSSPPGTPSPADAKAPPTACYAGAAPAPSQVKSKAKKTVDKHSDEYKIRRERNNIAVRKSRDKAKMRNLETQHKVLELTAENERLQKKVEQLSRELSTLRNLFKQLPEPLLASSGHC
Method in brief: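 Endogenous C/EBPb-driven reporter transcripts measured in transfected human HepG2 cells at 24 h via RT-PCR and capillary electrophoresis of labelled fragments. Activity fitted in both directions relative to DMSO baseline.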

[2] = ATG_CMV_CIS: Attagene CIS-FACTORIAL HepG2 Assay for human CMV (Internal Marker) (AID 2282928); details: HepG2 CMV promoter reporter, transcription factor profiling; actives raise or lower the signal;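 note: endpoint acts as a background internal control marker rather than a target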
Method in brief: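 Fluorescence intensity of RT-PCR-derived reporter fragments, resolved by capillary electrophoresis, gives the signal. HepG2 liver cells bearing transfected cis-element reporters were treated 24 h; activity in either direction was fit relative to DMSO-treated controls.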

[3] = ATG_DR4_LXR_CIS: Attagene CIS-FACTORIAL HepG2 Assay for human Liver X Receptor (LXR), DR4 submotif (AID 2282929); details: HepG2 Attagene DR4 cis-reporter, mRNA transcription; actives raise or lower the signal
Method in brief: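 After transient transfection with multiplexed cis-promoter reporter units, HepG2 cells received test chemicals for 24 h. Reporter mRNA induction, detected by fluorescence after RT-PCR and capillary electrophoresis, was scored relative to DMSO.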

[4] = ATG_AP_1_CIS: Attagene CIS-FACTORIAL HepG2 Assay for human Activator Protein 1 (AP-1) (AID 2282931); details: HepG2 Attagene cis-factorial AP-1 reporter mRNA; actives raise or lower the signal
Method in brief: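 After 24 h incubation with test chemical, RNA from transfected HepG2 cells was reverse-transcribed, amplified, fluorescently labelled and digested before capillary electrophoresis. Reporters were driven by cis-regulatory promoters; activity fitted bidirectionally versus DMSO.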

[5] = ATG_AP_2_CIS: Attagene CIS-FACTORIAL HepG2 Assay for human Activator Protein 2 (AP-2) (AID 2282932); details: HepG2 AP-2 cis-reporter, Attagene transcription factor profiling; actives raise or lower the signal
Method in brief: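 Transiently transfected HepG2 cells are exposed to chemical for 24 h. Reporter transcripts are then measured as fluorescence following RT-PCR and capillary separation, and gain- or loss-of-signal is fitted relative to DMSO.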

[6] = ATG_BRE_CIS: Attagene CIS-FACTORIAL HepG2 Assay for human Bone Morphogenetic Protein (BMP) Response Element (BRE) (AID 2282933); details: HepG2 BMP response element reporter, Attagene transcription factor profiling; actives raise or lower the signal
Method in brief: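 Gain- or loss-of-signal was derived by bidirectional fitting against DMSO controls. The signal came from reporter mRNA, measured by RT-PCR and capillary electrophoresis, in HepG2 cells transiently carrying multiple reporter units and dosed for 24 h.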

[7] = target: Transcription factor E2F1 (Homo sapiens) (UniProt Q01094); assay: ATG_E2F_CIS: Attagene CIS-FACTORIAL HepG2 Assay for human E2F Transcription Factor 1 (AID 2282935); details: HepG2 Attagene cis-reporter, E2F reporter RNA transcripts; actives raise or lower the signal
Sequence of Transcription factor E2F1 (Homo sapiens) (Q01094 whole entry, looked up): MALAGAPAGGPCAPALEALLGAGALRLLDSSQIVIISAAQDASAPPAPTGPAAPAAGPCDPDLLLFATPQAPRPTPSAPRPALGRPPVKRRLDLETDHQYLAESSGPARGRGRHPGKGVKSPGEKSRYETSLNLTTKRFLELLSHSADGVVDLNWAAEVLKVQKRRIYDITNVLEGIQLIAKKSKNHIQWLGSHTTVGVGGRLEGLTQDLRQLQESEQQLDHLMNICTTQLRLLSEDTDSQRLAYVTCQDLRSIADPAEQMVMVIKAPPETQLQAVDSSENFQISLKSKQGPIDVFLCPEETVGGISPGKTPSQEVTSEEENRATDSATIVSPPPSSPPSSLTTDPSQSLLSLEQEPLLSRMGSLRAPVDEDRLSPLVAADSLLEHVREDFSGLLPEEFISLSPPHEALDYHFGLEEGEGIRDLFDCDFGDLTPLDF
Method in brief: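 Fluorescent RT-PCR products, digested with HpaI for 2 h at 37 C, are separated by capillary electrophoresis. Source RNA comes from transfected HepG2 cultures treated for 24 h.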

[8] = ATG_E_Box_CIS: Attagene CIS-FACTORIAL HepG2 Assay for human Enhancer Box (E-box) (AID 2282936); details: HepG2 E-box cis-reporter transcription, actives raise or lower the signal
Method in brief: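 Fluorescent reporter fragments separated by capillary electrophoresis gave the signal; mRNA came from HepG2 cells transfected with cis-element reporters and treated 24 h. Curves fitted bidirectionally relative to DMSO controls.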

[9] = ATG_M_61_CIS: Attagene CIS-FACTORIAL HepG2 Assay for M61 Transcription Factor (Internal Marker) (AID 2282937); details: HepG2 Attagene CIS-FACTORIAL M61 internal marker reporter; actives raise or lower the signal
Method in brief: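 Using transiently transfected HepG2 liver cells, reporter transcript levels were assessed 24 h post-dosing by RT-PCR and capillary electrophoresis. Changes in either direction were fitted relative to DMSO controls.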

[10] = ATG_EGR_CIS: Attagene CIS-FACTORIAL HepG2 Assay for human Early Growth Response 1 (EGR1) (AID 2282938); details: HepG2 Attagene CIS-FACTORIAL EGR reporter mRNA; actives raise or lower the signal
Method in brief: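 Fluorescent capillary-electrophoresis signal of reporter cDNA fragments serves as read-out. HepG2 cells bear transiently transfected cis-promoter reporter units and are exposed 24 h; gain- or loss-of-signal is fitted against DMSO.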

[11] = ATG_Ets_CIS: Attagene CIS-FACTORIAL HepG2 Assay for human Erythroblast Transformation Specific (ETS) (AID 2282941); details: HepG2 ETS cis-reporter transcription, actives raise or lower the signal
Method in brief: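 Multiplexed reporter transcript profiling: HepG2, 24 h treatment, total RNA to cDNA, PCR, 6-FAM labelling, HpaI cut, capillary electrophoresis. Gain- or loss-of-signal fitted against DMSO.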

[12] = ATG_GATA_CIS: Attagene CIS-FACTORIAL HepG2 Assay for human GATA Binding Protein (AID 2282944); details: HepG2 GATA cis-element reporter, Attagene multiplex mRNA; actives raise or lower the signal
Method in brief: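 DMSO serves as negative control and baseline for bidirectional fitting of reporter mRNA changes. HepG2 cells bearing transiently transfected cis-promoter reporters were exposed 24 h; transcripts detected via RT-PCR and capillary electrophoresis.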

[13] = ATG_GLI_CIS: Attagene CIS-FACTORIAL HepG2 Assay for human Zinc Finger Protein GLI1 (AID 2282945); details: HepG2, Attagene cis-factorial reporter mRNA, GLI element; actives raise or lower the signal
Method in brief: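 Bidirectional curve fits relative to DMSO, using reporter mRNA levels from RT-PCR plus capillary electrophoresis. Cells were HepG2 transiently carrying cis-regulated reporter constructs, harvested 24 h after dosing.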

[14] = ATG_ISRE_CIS: Attagene CIS-FACTORIAL HepG2 Assay for human Interferon Regulatory Factor 1 (IRF1) binding to an Interferon-Stimulated Response Element (ISRE) (AID 2282948); details: HepG2 ISRE cis-reporter (Attagene), mRNA transcription readout; actives raise or lower the signal
Method in brief: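 Signal reflects induction or loss of ISRE-linked reporter mRNA in transiently transfected HepG2 cells after a 24 h treatment, detected by fluorescent RT-PCR fragments on capillary electrophoresis and normalised to DMSO.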

[15] = ATG_M_32_CIS: Attagene CIS-FACTORIAL HepG2 Assay for M32 Transcription Factor (Internal Marker) (AID 2282949); details: HepG2 Attagene cis-factorial M32 reporter, mRNA; actives raise or lower the signal;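 note: background control marker of the multiplexed CIS panel rather than a real target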
Method in brief: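 Transient MRTU transfection of HepG2; 24 h compound treatment; TriZol RNA, oligo(dT) RT, reporter PCR, 6-FAM primer extension, HpaI cut, CE. Gain/loss of signal vs DMSO.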

[16] = ATG_M_06_CIS: Attagene CIS-FACTORIAL HepG2 Assay for M06 Transcription Factor (Internal Marker) (AID 2282950); details: HepG2 Attagene CIS-FACTORIAL M06 internal marker reporter; actives raise or lower the signal
Method in brief: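 Fluorescence-labelled RT-PCR products from cis-promoter reporter units, cut with HpaI and resolved by capillary electrophoresis, give the signal. Cells are human HepG2, dosed for 24 h. Serves as background control, fitted relative to DMSO.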

[17] = target: Hepatocyte nuclear factor 6 (Homo sapiens) (UniProt Q9UBC0); assay: ATG_HNF6_CIS: Attagene CIS-FACTORIAL HepG2 Assay for human Hepatocyte Nuclear Factor 6 (HNF6) (AID 2282952); details: HepG2 Attagene cis-factorial HNF6 reporter transcription; actives raise or lower the signal
Sequence of Hepatocyte nuclear factor 6 (Homo sapiens) (Q9UBC0 whole entry, looked up, the tested form may be a part): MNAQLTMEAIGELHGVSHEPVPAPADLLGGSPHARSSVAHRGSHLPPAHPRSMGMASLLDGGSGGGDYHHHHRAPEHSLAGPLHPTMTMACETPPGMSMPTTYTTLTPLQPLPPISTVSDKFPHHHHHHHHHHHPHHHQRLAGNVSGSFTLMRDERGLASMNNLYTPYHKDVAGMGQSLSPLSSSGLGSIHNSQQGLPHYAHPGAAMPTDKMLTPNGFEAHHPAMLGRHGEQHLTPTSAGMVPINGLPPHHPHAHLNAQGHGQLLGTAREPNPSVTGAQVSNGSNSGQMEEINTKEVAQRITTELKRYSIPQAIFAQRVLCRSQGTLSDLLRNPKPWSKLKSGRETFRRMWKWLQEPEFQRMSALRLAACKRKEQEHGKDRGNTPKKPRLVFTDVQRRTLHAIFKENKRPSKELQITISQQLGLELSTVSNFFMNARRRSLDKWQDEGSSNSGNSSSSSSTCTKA
Method in brief: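 First, HepG2 cells were transfected with the multiplexed cis reporter library and dosed with chemical for 24 h. Next, RNA was reverse-transcribed, PCR-amplified and fluorescently labelled. Finally, HpaI-digested fragments were read by capillary electrophoresis.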

[18] = ATG_MRE_CIS: Attagene CIS-FACTORIAL HepG2 Assay for human Metal Responsive Element (MRE) (AID 2282954); details: HepG2 MRE cis-reporter transcription, Attagene multiplex; actives raise or lower the signal
Method in brief: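 Multiplexed cis-reporter assay in human HepG2 liver cells, 24 h incubation with test chemical. Reporter transcripts measured by RT-PCR and capillary electrophoresis; values from bidirectional curve fitting versus DMSO.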

[19] = ATG_PXRE_CIS: Attagene CIS-FACTORIAL HepG2 Assay for human Pregnane X Receptor Element (PXRE) (AID 2282957); details: HepG2 Attagene CIS-FACTORIAL PXRE reporter, mRNA; actives raise or lower the signal
Method in brief: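 After a 24 h chemical incubation, total RNA from transfected HepG2 cells was reverse-transcribed and reporter cDNA amplified, FAM-labeled, HpaI-digested and sized by capillary electrophoresis. DMSO served as baseline for bidirectional curve fitting.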

[20] = ATG_Sox_CIS: Attagene CIS-FACTORIAL HepG2 Assay for human SRY-box transcription factor (SOX) (AID 2282960); details: HepG2 Attagene cis-factorial SOX reporter, mRNA; actives raise or lower the signal
Method in brief: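 Using transiently transfected HepG2 cells, reporter transcription driven by cis elements was assessed 24 h after dosing. Signal was fluorescence of capillary-separated RT-PCR products, with DMSO defining baseline activity.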

Measured: AC50

Cc1ccc(C)c2ccccc12
active: [19] 33.4 µM
inactive: all other assays above

CC(C)(C)C(O)C(Oc1ccc(-c2ccccc2)cc1)n1cncn1 (stereo not given)
active: [1] 47.1 µM | [2] 33.4 µM | [3] 57.3 µM | [4] 44.2 µM | [14] 51.8 µM | [18] 42 µM | [19] 1.29 µM
inactive: all other assays above

CC(=O)/C=C/c1ccccc1
active: [3] 78.1 µM | [4] 86.4 µM | [6] 50 µM | [10] 69.4 µM | [14] 100 µM | [17] 70.9 µM | [18] 37.8 µM | [19] 26.4 µM | [20] 56.4 µM
inactive: all other assays above

C[C@]12CCC(=O)C(O)=C1CC[C@@H]1[C@@H]2CC[C@]2(C)C(=O)CC[C@@H]12
active: [19] 11.2 µM
inactive: all other assays above

CC(C)C(=O)Cl
inactive: all assays above

O=C(CCN1CC1)OCC(CO)(COC(=O)CCN1CC1)COC(=O)CCN1CC1
inactive: all assays above

O=S(=O)(O)OOS(=O)(=O)O
active: [19] 56.7 µM
inactive: all other assays above

CCC(C)(C)O
inactive: all assays above

CC(=O)C=Cc1ccccc1
active: [1] 100 µM | [2] 128 µM | [4] 133 µM | [5] 143 µM | [6] 74.5 µM | [10] 146 µM | [11] 100 µM | [14] 81.1 µM | [17] 179 µM | [19] 26 µM | [20] 164 µM
inactive: [3] | [7] | [8] | [9] | [12] | [13] | [15] | [16] | [18]

CCCCCc1cc(O)cc(O)c1
active: [3] 154 µM | [8] 36.9 µM | [10] 100 µM | [18] 100 µM | [19] 9.47 µM
inactive: all other assays above

CCc1cc(C)cc(CC)c1-c1c(OC(=O)C(C)(C)C)n2n(c1=O)CCOCC2
active: [7] 25.8 µM | [19] 9.48 µM
inactive: all other assays above

CNC(=N[N+](=O)[O-])NCC1CCOC1 (stereo not given)
inactive: all assays above

C[N+](C)(C)CC(=O)[O-]
inactive: all assays above
